Binding signal data for 4 sequences are collected here from article PMC11006913.

Experiment in all cases: PBM; 200 nM protein, PBS
Common to all, as to conditions: dsDNA, one strand shown

Assay [1] concerns the target HOXB9 (Homo sapiens, UniProt P17482 171-250, T197M).
The target of assay [2] is HOXA4 (Homo sapiens, UniProt Q00056 201-287, W262R).
Assay [3] concerns the target HOXC9 (Homo sapiens, UniProt P31274 178-260, K195R).
Another assay concerns the target T1, VENTX (Homo sapiens, UniProt O95231 78-163).
T1 sequence: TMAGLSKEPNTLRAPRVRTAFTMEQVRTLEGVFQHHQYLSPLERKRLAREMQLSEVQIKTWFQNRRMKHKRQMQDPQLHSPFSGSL

Assay [4] concerns the target HOXA7 (Homo sapiens, UniProt P31268 116-202).
In assay [5] the target is HOXB6 (Homo sapiens, UniProt P17509 132-218, K202E).
Sequence of HOXB6 (Homo sapiens, UniProt P17509 132-218, K202E) (P17509 132-218 K202E): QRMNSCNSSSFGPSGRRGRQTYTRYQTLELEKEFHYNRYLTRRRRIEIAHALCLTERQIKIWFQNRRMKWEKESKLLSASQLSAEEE
Assay [6] concerns the target HOXB9 (Homo sapiens, UniProt P17482 171-250).
Assay [7] addresses HOXC9 (Homo sapiens, UniProt P31274 178-260).
For assay [8], the target named is HOXC9 (Homo sapiens, UniProt P31274 178-260, R193K).
Sequence of HOXC9 (Homo sapiens, UniProt P31274 178-260, R193K) (P31274 178-260 R193K): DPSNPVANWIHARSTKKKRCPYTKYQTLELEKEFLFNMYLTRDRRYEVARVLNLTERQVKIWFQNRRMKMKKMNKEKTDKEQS
Assay [9] has as its target HOXA4 (Homo sapiens, UniProt Q00056 201-287).
Assay [10] has as its target HOXC10 (Homo sapiens, UniProt Q9NYD6 254-340, K271E).
The target in another assay is VAX1 (Homo sapiens, UniProt Q5SQQ9 86-172).
Sequence of VAX1 (Q5SQQ9 86-172): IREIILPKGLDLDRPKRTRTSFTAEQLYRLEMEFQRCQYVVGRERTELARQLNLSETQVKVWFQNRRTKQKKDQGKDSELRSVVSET
Assay [11] concerns the target HOXB9 (Homo sapiens, UniProt P17482 171-250, R186Q).
For assay [12], the target named is HOXC9 (Homo sapiens, UniProt P31274 178-260, R222W).
Sequence of HOXC9 (Homo sapiens, UniProt P31274 178-260, R222W) (P31274 178-260 R222W): as the sequence (P31274 178-260 R193K) above, with K16R, R45W counted along it
A further assay has as its target T2, PAX4 (Homo sapiens, UniProt O43316 9-242, R227W).
T2 sequence: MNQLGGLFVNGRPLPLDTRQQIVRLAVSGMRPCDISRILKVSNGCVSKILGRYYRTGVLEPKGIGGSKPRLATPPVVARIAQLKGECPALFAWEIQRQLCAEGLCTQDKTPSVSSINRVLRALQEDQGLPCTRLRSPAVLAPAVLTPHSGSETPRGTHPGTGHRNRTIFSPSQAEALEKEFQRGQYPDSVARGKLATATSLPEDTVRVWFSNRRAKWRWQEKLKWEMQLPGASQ

The target in assay [13] is HOXA2 (Homo sapiens, UniProt O43364 129-215, Y150S).
Sequence of HOXA2 (Homo sapiens, UniProt O43364 129-215, Y150S) (O43364 129-215 Y150S): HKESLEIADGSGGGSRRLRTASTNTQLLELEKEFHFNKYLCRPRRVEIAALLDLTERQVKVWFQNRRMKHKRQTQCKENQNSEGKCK
Assay [14] deals with HOXA7 (Homo sapiens, UniProt P31268 116-202, W177C).
Sequence of HOXA7 (Homo sapiens, UniProt P31268 116-202, W177C) (P31268 116-202 W177C): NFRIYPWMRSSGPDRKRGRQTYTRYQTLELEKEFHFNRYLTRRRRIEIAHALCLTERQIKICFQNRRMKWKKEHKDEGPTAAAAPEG
For assay [15], the target named is HOXA2 (Homo sapiens, UniProt O43364 129-215).
Sequence of HOXA2 (Homo sapiens, UniProt O43364 129-215) (O43364 129-215): as the sequence (O43364 129-215 Y150S) above, with S22Y counted along it
Assay [16] has as its target HOXB6 (Homo sapiens, UniProt P17509 132-218).
Assay [17] deals with HOXC10 (Homo sapiens, UniProt Q9NYD6 254-340).
Sequence of HOXC10 (Homo sapiens, UniProt Q9NYD6 254-340) (Q9NYD6 254-340): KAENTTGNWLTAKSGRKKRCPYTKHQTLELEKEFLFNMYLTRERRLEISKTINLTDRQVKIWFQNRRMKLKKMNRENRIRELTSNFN

Sequence of HOXB9 (Homo sapiens, UniProt P17482 171-250, R186Q) (P17482 171-250 R186Q): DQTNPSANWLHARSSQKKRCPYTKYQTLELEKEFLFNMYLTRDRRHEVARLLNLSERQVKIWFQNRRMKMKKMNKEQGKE
Sequence of HOXA7 (Homo sapiens, UniProt P31268 116-202) (P31268 116-202): as the sequence (P31268 116-202 W177C) above, with C62W counted along it
Sequence of HOXC9 (Homo sapiens, UniProt P31274 178-260, K195R) (P31274 178-260 K195R): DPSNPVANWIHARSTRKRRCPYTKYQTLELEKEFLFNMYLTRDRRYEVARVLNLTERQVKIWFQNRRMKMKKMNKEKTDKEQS
Sequence of HOXB6 (Homo sapiens, UniProt P17509 132-218) (P17509 132-218): as the sequence (P17509 132-218 K202E) above, with E71K counted along it
Sequence of HOXA4 (Homo sapiens, UniProt Q00056 201-287) (Q00056 201-287): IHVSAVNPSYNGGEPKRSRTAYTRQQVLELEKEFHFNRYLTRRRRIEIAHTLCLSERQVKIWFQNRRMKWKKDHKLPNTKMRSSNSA
Sequence of HOXC9 (Homo sapiens, UniProt P31274 178-260) (P31274 178-260): as the sequence (P31274 178-260 R193K) above, with K16R counted along it
Sequence of HOXB9 (Homo sapiens, UniProt P17482 171-250, T197M) (P17482 171-250 T197M): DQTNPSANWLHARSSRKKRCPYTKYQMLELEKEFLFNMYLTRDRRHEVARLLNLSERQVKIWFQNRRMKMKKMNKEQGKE
Sequence of HOXC10 (Homo sapiens, UniProt Q9NYD6 254-340, K271E) (Q9NYD6 254-340 K271E): as the sequence (Q9NYD6 254-340) above, with K18E counted along it
Sequence of HOXA4 (Homo sapiens, UniProt Q00056 201-287, W262R) (Q00056 201-287 W262R): as the sequence (Q00056 201-287) above, with W62R counted along it
Sequence of HOXB9 (Homo sapiens, UniProt P17482 171-250) (P17482 171-250): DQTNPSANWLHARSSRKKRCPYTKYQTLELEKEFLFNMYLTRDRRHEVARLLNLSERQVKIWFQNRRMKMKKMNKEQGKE

GCTAATTA: the binding signal with HOXB9 [1] was 10.2 upbm affinity estimate (log intensity, higher = more binding, comparable within an allelic series); with HOXA4 [2], 10.8 upbm affinity estimate (log intensity, higher = more binding, comparable within an allelic series); in the assay with HOXC9 [3], 12.5 upbm affinity estimate (log intensity, higher = more binding, comparable within an allelic series); in the assay with VENTX it was 13.5 upbm affinity estimate (log intensity, higher = more binding, comparable within an allelic series); with HOXA7 [4] it was 12.1 upbm affinity estimate (log intensity, higher = more binding, comparable within an allelic series); with HOXB6 [5], 10.1 upbm affinity estimate (log intensity, higher = more binding, comparable within an allelic series). Also, the binding signal with HOXB9 [6] was 11.8 upbm affinity estimate (log intensity, higher = more binding, comparable within an allelic series); with HOXC9 [7], 12.6 upbm affinity estimate (log intensity, higher = more binding, comparable within an allelic series); in the assay with HOXC9 [8] it was 12.5 upbm affinity estimate (log intensity, higher = more binding, comparable within an allelic series); in the assay with HOXA4 [9], 14.3 upbm affinity estimate (log intensity, higher = more binding, comparable within an allelic series); with HOXC10 [10], 12.1 upbm affinity estimate (log intensity, higher = more binding, comparable within an allelic series); with VAX1, 14 upbm affinity estimate (log intensity, higher = more binding, comparable within an allelic series). Moreover, the binding signal with HOXB9 [11] was 11.5 upbm affinity estimate (log intensity, higher = more binding, comparable within an allelic series); with HOXC9 [12], 10.9 upbm affinity estimate (log intensity, higher = more binding, comparable within an allelic series); with PAX4, 11.4 upbm affinity estimate (log intensity, higher = more binding, comparable within an allelic series); in the assay with HOXA2 [13] it was 10.8 upbm affinity estimate (log intensity, higher = more binding, comparable within an allelic series); in the assay with HOXA7 [14], 8.89 upbm affinity estimate (log intensity, higher = more binding, comparable within an allelic series); with HOXA2 [15] it was 13.4 upbm affinity estimate (log intensity, higher = more binding, comparable within an allelic series). Further, in the assay with HOXB6 [16], the binding signal was 12.5 upbm affinity estimate (log intensity, higher = more binding, comparable within an allelic series).

In the case of AATTAATA, the binding signal with HOXB9 [1] is 10.3 upbm affinity estimate (log intensity, higher = more binding, comparable within an allelic series); with HOXA4 [2], 10.8 upbm affinity estimate (log intensity, higher = more binding, comparable within an allelic series); with HOXC9 [3] it was 12.8 upbm affinity estimate (log intensity, higher = more binding, comparable within an allelic series); with VENTX, 12.3 upbm affinity estimate (log intensity, higher = more binding, comparable within an allelic series); with HOXA7 [4], 11.7 upbm affinity estimate (log intensity, higher = more binding, comparable within an allelic series); with HOXC10 [17] it was 12.2 upbm affinity estimate (log intensity, higher = more binding, comparable within an allelic series). Also, the binding signal is 10.2 upbm affinity estimate (log intensity, higher = more binding, comparable within an allelic series) with HOXB6 [5]; 12 upbm affinity estimate (log intensity, higher = more binding, comparable within an allelic series) in the assay with HOXB9 [6]; 12.7 upbm affinity estimate (log intensity, higher = more binding, comparable within an allelic series) in the assay with HOXC9 [7]; 12.7 upbm affinity estimate (log intensity, higher = more binding, comparable within an allelic series) in the assay with HOXC9 [8]; 13.8 upbm affinity estimate (log intensity, higher = more binding, comparable within an allelic series) with HOXA4 [9]; 12 upbm affinity estimate (log intensity, higher = more binding, comparable within an allelic series) with HOXC10 [10]. For the same sequence, the binding signal was 12.9 upbm affinity estimate (log intensity, higher = more binding, comparable within an allelic series) in the assay with VAX1; 11.8 upbm affinity estimate (log intensity, higher = more binding, comparable within an allelic series) in the assay with HOXB9 [11]; 11.3 upbm affinity estimate (log intensity, higher = more binding, comparable within an allelic series) in the assay with HOXC9 [12]; 11.2 upbm affinity estimate (log intensity, higher = more binding, comparable within an allelic series) in the assay with PAX4; 11.1 upbm affinity estimate (log intensity, higher = more binding, comparable within an allelic series) with HOXA2 [13]; 8.99 upbm affinity estimate (log intensity, higher = more binding, comparable within an allelic series) with HOXA7 [14]. For the same sequence, the binding signal was 12.1 upbm affinity estimate (log intensity, higher = more binding, comparable within an allelic series) with HOXA2 [15] and 12.1 upbm affinity estimate (log intensity, higher = more binding, comparable within an allelic series) in the assay with HOXB6 [16].

On to GCAATTAA, for which the binding signal with HOXB9 [1] was 10.5 upbm affinity estimate (log intensity, higher = more binding, comparable within an allelic series); in the assay with HOXA4 [2] it was 10.6 upbm affinity estimate (log intensity, higher = more binding, comparable within an allelic series); with HOXC9 [3], 13.1 upbm affinity estimate (log intensity, higher = more binding, comparable within an allelic series); in the assay with VENTX, 12.8 upbm affinity estimate (log intensity, higher = more binding, comparable within an allelic series); in the assay with HOXA7 [4] it was 12.3 upbm affinity estimate (log intensity, higher = more binding, comparable within an allelic series); in the assay with HOXC10 [17], 12.4 upbm affinity estimate (log intensity, higher = more binding, comparable within an allelic series). In addition, the binding signal was 10.1 upbm affinity estimate (log intensity, higher = more binding, comparable within an allelic series) with HOXB6 [5]; 12.6 upbm affinity estimate (log intensity, higher = more binding, comparable within an allelic series) with HOXB9 [6]; 13.1 upbm affinity estimate (log intensity, higher = more binding, comparable within an allelic series) with HOXC9 [7]; 13 upbm affinity estimate (log intensity, higher = more binding, comparable within an allelic series) in the assay with HOXC9 [8]; 13.9 upbm affinity estimate (log intensity, higher = more binding, comparable within an allelic series) with HOXA4 [9]; 12.6 upbm affinity estimate (log intensity, higher = more binding, comparable within an allelic series) with HOXC10 [10]. The binding signal in the assay with VAX1 is 13.2 upbm affinity estimate (log intensity, higher = more binding, comparable within an allelic series); with HOXB9 [11], 12.4 upbm affinity estimate (log intensity, higher = more binding, comparable within an allelic series); in the assay with HOXC9 [12] it was 11.1 upbm affinity estimate (log intensity, higher = more binding, comparable within an allelic series); with HOXA2 [13], 10.8 upbm affinity estimate (log intensity, higher = more binding, comparable within an allelic series); with HOXA7 [14], 8.72 upbm affinity estimate (log intensity, higher = more binding, comparable within an allelic series); in the assay with HOXA2 [15], 12.6 upbm affinity estimate (log intensity, higher = more binding, comparable within an allelic series). Besides, in the assay with HOXB6 [16], the binding signal was 12.7 upbm affinity estimate (log intensity, higher = more binding, comparable within an allelic series).

For ATTAATGA, the binding signal was 10.4 upbm affinity estimate (log intensity, higher = more binding, comparable within an allelic series) in the assay with HOXB9 [1]; 10.8 upbm affinity estimate (log intensity, higher = more binding, comparable within an allelic series) with HOXA4 [2]; 13 upbm affinity estimate (log intensity, higher = more binding, comparable within an allelic series) in the assay with HOXC9 [3]; 12.8 upbm affinity estimate (log intensity, higher = more binding, comparable within an allelic series) in the assay with VENTX; 12 upbm affinity estimate (log intensity, higher = more binding, comparable within an allelic series) in the assay with HOXA7 [4]; 12.5 upbm affinity estimate (log intensity, higher = more binding, comparable within an allelic series) in the assay with HOXC10 [17]. In addition, the binding signal in the assay with HOXB6 [5] is 10.3 upbm affinity estimate (log intensity, higher = more binding, comparable within an allelic series); with HOXB9 [6] it was 12.2 upbm affinity estimate (log intensity, higher = more binding, comparable within an allelic series); with HOXC9 [7], 13 upbm affinity estimate (log intensity, higher = more binding, comparable within an allelic series); with HOXC9 [8], 12.9 upbm affinity estimate (log intensity, higher = more binding, comparable within an allelic series); in the assay with HOXA4 [9] it was 14.2 upbm affinity estimate (log intensity, higher = more binding, comparable within an allelic series); in the assay with HOXC10 [10] it was 12.3 upbm affinity estimate (log intensity, higher = more binding, comparable within an allelic series). The binding signal with VAX1 was 13.4 upbm affinity estimate (log intensity, higher = more binding, comparable within an allelic series); in the assay with HOXB9 [11], 11.9 upbm affinity estimate (log intensity, higher = more binding, comparable within an allelic series); with HOXC9 [12] it was 11.2 upbm affinity estimate (log intensity, higher = more binding, comparable within an allelic series); with PAX4, 11 upbm affinity estimate (log intensity, higher = more binding, comparable within an allelic series); with HOXA2 [13], 11 upbm affinity estimate (log intensity, higher = more binding, comparable within an allelic series); in the assay with HOXA7 [14], 8.94 upbm affinity estimate (log intensity, higher = more binding, comparable within an allelic series). Also, the binding signal with HOXA2 [15] was 12.9 upbm affinity estimate (log intensity, higher = more binding, comparable within an allelic series); in the assay with HOXB6 [16], 12.3 upbm affinity estimate (log intensity, higher = more binding, comparable within an allelic series).
